Source: PubChem BioAssay AID1347142 (National Center for Advancing Translational Sciences (NCATS), 2019)
Results filed as inconclusive are left out. The source made the active and inactive calls. The call rests on the fitted dose curve; in most records, active means well fitted inhibition curve with a large enough effect; inconclusive means small, poorly fitted or top-dose-only effect; inactive means no such curve, though single readings can be large or run the other way.

Each molecule was assayed against N-terminal Xaa-Pro-Lys N-methyltransferase 1 (Homo sapiens) (UniProt Q9BV86) (assay: qHTS Assay for Inhibitors of N-terminal methyltransferase 1 (NTMT1): ThioGlo3 Assay Confirmatory Screen, Round 1.). Details: NTMT1 SAHH-coupled ThioGlo3 fluorescence, 30 min; series mostly up to 56.8 µM; activity change, negative = inhibition: at the top concentration.
How it was run: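 Human NTMT1 at 125 nM was preincubated 1 min at room temperature with compounds at various concentrations or 1 uM RCC1-6 control. Substrate mix (100 uM SAM, 10 uM SAHH, 15 uM ThioGlo3) was added, and fluorescence (Ex 340/Em 450 nm) was read at start and after 30 min, normalized to background.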
Further: nearly all actives have a fitted effect of over 80% in size.
Potency means the concentration at half of the fitted maximal effect.
Wherever activity change, negative = inhibition is given: 0% is about no effect.

Sequence of N-terminal Xaa-Pro-Lys N-methyltransferase 1 (Homo sapiens) (Q9BV86 whole entry, looked up): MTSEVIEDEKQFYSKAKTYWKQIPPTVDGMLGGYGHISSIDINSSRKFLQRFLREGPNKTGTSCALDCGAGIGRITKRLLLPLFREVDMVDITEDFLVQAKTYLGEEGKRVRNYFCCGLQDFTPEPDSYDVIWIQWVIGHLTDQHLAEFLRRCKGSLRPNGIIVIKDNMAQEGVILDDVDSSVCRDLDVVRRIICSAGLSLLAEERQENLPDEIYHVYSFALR

Potency, active:
COc1cc2c(NC3CCN(C)CC3)nc(N3CCN(C)CC3)nc2cc1OCCOCCN(C)C 21.5 µM
COc1cc2c(NC3CCN(CC4CCCCC4)CC3)nc(N3CCCCCC3)nc2cc1OCCOCCN(C)C 27.1 µM
OC[C@@H]1O[C@@H](n2cnc3c(NCc4ccco4)ncnc32)[C@H](O)[C@H]1O 24.1 µM
COc1cc2nc(NC3CCN(C)CC3)nc(NC3CCN(C)CC3)c2cc1OC 27.1 µM
CC(C)=CCNc1ncnc2c1ncn2[C@@H]1O[C@H](CO)[C@@H](O)[C@H]1O 13.6 µM
CCN(CC)CCCOc1cc2nc(N3CCCN(C)CC3)nc(NC3CCN(C)CC3)c2cc1OC 24.1 µM
COc1cc2nc(NC3CCN(C)CC3)nc(N3CCCN(C)CC3)c2cc1OC 24.1 µM
OCC1OC(n2cnc3c(NO)ncnc32)C(O)C1O (stereo unspecified) 3.83 µM
COc1cc2c(NC3CCN(C(C)C)CC3)nc(N3CCCCCC3)nc2cc1OCCOCCN(C)C 21.5 µM
COc1cc2c(NC3CCN(C(C)C)CC3)nc(N3CCC(N4CCCC4)CC3)nc2cc1OCCCN1CCCCC1 24.1 µM
COc1cc2c(NC3CCN(C4CCCCC4)CC3)nc(N3CCCCC3)nc2cc1OCCOCCN(C)C 24.1 µM
COc1cc2nc(N3CCCN(C)CC3)nc(N3CCN(C)CC3)c2cc1OC 8.57 µM
COc1cc2c(NC3CCN(C)CC3)nc(N3CCCN(C)CC3)nc2cc1OCCCCCCN(C)C 24.1 µM
Nc1nc(=S)c2ncn([C@@H]3O[C@H](CO)[C@@H](O)[C@H]3O)c2[nH]1 18.8 µM
COc1cc2nc(N3CCN(C(C)=O)CC3)nc(NC3CC3)c2cc1OC 21.5 µM
Nc1ncnc2c1ncn2[C@@H]1O[C@H](CO)C(O)[C@H]1O (stereo partly specified) 1.36 µM
COc1cc2c(NC3CCN(C4CCCCC4)CC3)nc(N3CCCN(C(C)C)CC3)nc2cc1OCCCN1CCCCC1 24.1 µM
CCC(CC)n1ccc2c(C(=O)NCc3c(C)cc(C)[nH]c3=O)cc(C#N)cc21 15.2 µM
COc1cc2c(NC3CCN(C)CC3)nc(N3CCN(C)CC3)nc2cc1OCCCN(C)C 24.1 µM
COc1cc2nc(N3CCOCC3)nc(NC(C)C)c2cc1OC 24.1 µM

Activity change, negative = inhibition, inactive:
C[C@H](Cc1ccccc1)Nc1ncnc2c1ncn2[C@@H]1O[C@H](CO)[C@@H](O)[C@H]1O 10.9%
CSCC1OC(n2cnc3c(N)ncnc32)C(O)C1O (stereo unspecified) 4.86%
CNc1ncnc2c1ncn2[C@@H]1O[C@H](CO)C(O)[C@H]1O (stereo partly specified) 7.24%
O=S(=O)(O)c1ccc(Nc2ncnc3c2ncn3[C@@H]2O[C@H](CO)[C@@H](O)[C@H]2O)cc1 5.87%
Nc1ncnc2c1nc(N1CCCCC1)n2[C@@H]1O[C@@H]2COP(=O)(O)O[C@H]2[C@H]1O -18.6%
CC(C)N(C[C@H]1O[C@@H](n2cnc3c(N)ncnc32)[C@H](O)[C@@H]1O)C1CC(CCc2nc3ccc(C(C)(C)C)cc3[nH]2)C1 (stereo partly specified) -13.7%
CCCC(=O)Nc1ncnc2c1ncn2[C@@H]1O[C@@H]2COP(=O)(O)O[C@H]2[C@H]1OC(=O)CCC 16.8%
OC[C@H]1O[C@@H](n2cnc3c(N[C@H]4C[C@H]5CC[C@@H]4C5)ncnc32)[C@H](O)[C@@H]1O -20.2%
Nc1ncnc2c1ncn2C1C[C@H](O)[C@@H](CO)O1 (stereo partly specified) -9.06%
Nc1ncnc2c1ncn2[C@@H]1O[C@H](COP(=O)(O)OP(=O)(O)OP(=O)(O)O)[C@@H](O)[C@H]1O -14.1%
CNc1ncnc2c1ncn2[C@H]1C[C@H](O)[C@@H](CO)O1 -0.37%
C/C(=C\CNc1ncnc2c1ncn2[C@@H]1O[C@@H](CO)[C@@H](O)[C@H]1O)CO -23.4%
CC(C)N(CCCNC(=O)Nc1ccc(C(C)(C)C)cc1)C[C@H]1O[C@@H](n2cc(Br)c3c(N)ncnc32)[C@H](O)[C@@H]1O -1.9%
COc1cc2c(NC3CCN(C)CC3)nc(N3CCCCC3)nc2cc1OCCCN(C)C 1400%
C=C1O[C@@](CO)(n2cnc3c(N)ncnc32)[C@H](O)[C@@H]1O -25.4%
C=C1OC(CO)(n2cnc3c(N)ncnc32)C(O)C1O (stereo unspecified) -17.8%
